# Pf growth 96h: P. falciparum growth inhibition at 96 hour, primary screen for plastid delayed-death inhibitors | 320,000 tested, 6.9% active | Potency, µM (titrated, usually from 28.7 µM), for inactives: top-dose activity change, negative = inhibition, most hits filed as inhibitors | P. falciparum luciferase reporter growth, 96 h; note: potency is the fitted concentration of half-maximal effect; % is set by controls: 0 for no effect and ±100 for the full control effect
#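 Readout is luminescence from an integrated firefly luciferase in P. falciparum. Red cells, 2% hematocrit and 0.05% parasitemia final, were cultured with compound through two parasite generations (96 hours) at 37 C, 5% CO2.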
# Shiga inhibitor: blocks Shiga toxin action in Vero cells; Vero cells, Shiga toxin protein synthesis inhibition reporter; inhibition, % at 38.7 µM; 290,000 tested, 9.2% active; in the data active = inhibition mostly above about 28%, no sharp cut-off; inactive = mostly below about 43%; note: 0% is about no effect
# AMA1-RON2 inh: inhibitors of Plasmodium falciparum AMA1-RON2 interaction | AlphaScreen AMA1-biotinylated RON2 peptide binding | Potency, µM (top dose mostly 58.2 µM), for the others: at the top dose activity change, negative = inhibition, usual class: inhibitors | 360,000 tested, 0.2% active;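 note: potency is the fitted concentration of half-maximal effect; 0% = vehicle wells and -100% = peptide control; nearly all actives have a fitted effect of over 45% in size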
#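 AMA1 (3D7) with his tag at 25 nM final met compounds first, then biotinylated RON2 peptide at 25 nM; detection used donor plus acceptor beads, 10 µg/mL apiece, read by AlphaScreen after 30 min at room temperature.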
# Cycloheximide cs: counter-screen hit for Shiga toxin inhibitors, cycloheximide | 300,000 tested, 12% active | max response, % | cell reporter, cycloheximide protein synthesis inhibition counterscreen; in the data active = max response mostly above about 13%, no sharp cut-off; inactive = mostly below about 14%; note: read at 38.3 µM for the half of the compounds with a filed dose; 0% is about no effect
# HCV inhibitor: blocks hepatitis C virus | 340,000 tested, 3.4% active | Potency, µM (series often up to 41.8 µM), without a hit: top-dose activity change, negative = inhibition, most hits filed as inhibitors | AID 651820 | Huh7.5.1 HCVcc-Cre infection, luciferase reporter, 44 h; note: potency is the fitted concentration of half-maximal effect; % is set by controls: 0 for no effect and ±100 for the full control effect
#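 Cells (1,000/well) were plated 4 h before compound, then infected with HCVcc-Cre virus (~0.5 moi). After 44 h further culture, infection was read as luciferase luminescence following a 15 min substrate incubation at room temperature.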
# Pf growth 48h: inhibits P. falciparum growth in the first generation, 48 h; Potency, µM (top dose mostly 28.7 µM), without a hit: top-dose activity change, negative = inhibition, usual class: inhibitors; P. falciparum luciferase growth in erythrocytes, 48 h; 310,000 tested, 5.9% active; note: potency is the fitted concentration of half-maximal effect; % is set by controls: 0 for no effect and ±100 for the full control effect
#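 Luciferase-expressing parasites in RBCs, 2% Hct / 0.1% parasitemia final; RPMI 1640 + 0.5% Albumax; 37 C, 5% CO2, one generation; luminescence read-out, lower signal = inhibition.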
# * = called active by the depositor; i = inactive; ? = inconclusive; nt = no result given; [ ] = remark or other dose. Most compounds without a hit are left out; they make up all but 21% or so of the library. Unless noted, calls come from the whole dose curve; as a rule, active = well fitted curve in the direction sought with a large enough effect; inconclusive = small, poorly fitted or top-dose-only effect, or another doubt; inactive = no such curve, though single readings can be large; an effect the other way counts as inactive or inconclusive.
SMILES,Pf growth 96h,Shiga inhibitor,AMA1-RON2 inh,Cycloheximide cs,HCV inhibitor,Pf growth 48h
CC(=O)Nc1ccc(C(=O)OCC(=O)/C(C#N)=C(\C)N)cc1,47%,16,-1%,25*,15%,38%
CN(C(=O)c1ccc(OC2CCN(Cc3ccccn3)CC2)cc1)C1CCCCC1,?,22,0%,21*,1%,?
COc1ccc(C)cc1S(=O)(=O)N1CCN(C(=O)c2ncoc2-c2ccccc2F)CC1,69%,2,-14%,0,-13%,13%
O=C(O)c1cccc(Nc2nc(-c3ccc([N+](=O)[O-])cc3)nc3ccccc23)c1,1%,5,-1%,-3,0%,-35%
O=C(NCC1CCCO1)c1ccccc1-c1nc(-c2ccccc2)no1 (centres undefined),13%[5.75 µM],112*,-4%,35*,-14%,15%
COc1ccc(Nc2ncnc3c2c(C)c(C)n3CCCN(C)C)cc1,58%,70*,-11%,47*,-30%,52%
Cc1cc(C(=O)CN2CC(C)OC(C)C2)c(C)n1-c1ccccc1 (centres undefined),-8%,50*,-10%,13*,-14%,-18%
COc1ccc(NC(=O)COC(=O)c2c(F)cccc2Cl)cc1OC,175%,76*,nt,41*,nt,128%
Cc1cc(NC(=O)CN2CCc3ccccc3C2)nc2c1c(=O)oc1ccccc12,?,0,-1%,6,8%,10µM*
N#CC(C(=O)NC1CC1)c1nc2ccccc2nc1N1CCCC1 (centres undefined),-3%,-13,-7%,-4,-6%,0%
CCOC(=O)Cc1cn(C(=O)OC(C)(C)C)c2ccccc12,?,nt,14%,nt,5%,?
Cc1ccc(NC(=O)C2CCC(CNC(=O)[C@@H]3Cc4ccccc4CN3)CC2)cc1 (some centres undefined),?,-8,6%,8,8%,?
Clc1cccc(-c2nc3c4ccccc4ccn3c2CC2CCCCC2)c1,nt,nt,4%,nt,nt,nt
Cc1noc(NS(=O)(=O)c2ccc(NC(=O)NC(C)(C(F)(F)F)C(F)(F)F)cc2)c1C,2%,-3,0%,-1,20%,-12%[0.00184 µM]
O=C(N/N=C1/CC2CCC1C2)c1cc2ccccc2cc1O (centres undefined),9.3µM*,-2,117%,9,12%,?
COC(=O)c1ccc(CSc2nc(N3CCOCC3)c3c(c2C#N)CC(C)(C)OC3)o1,157%[5.75 µM],-12,-6%,6,8%,8.3µM*
CC(C)(C)NC(=O)C(c1ccccc1F)n1c(=O)c(-c2ccccc2)nc2ccccc21 (centres undefined),nt,nt,-2%,nt,nt,nt
O=C(CSc1nc2ccccc2c(=O)[nH]1)c1cccs1,?,10,-1%,10,4%,-3%
O=C(Nc1nc(OCC(F)(F)F)cnc1/C=C\c1ccccc1)c1ccccc1,nt,nt,14%,nt,nt,nt
CN(Cc1ccccc1)C(=O)c1cccc(NC(=O)Cc2ccc(NC(=O)C3CCCN(C(=O)C4CCCCC4)C3)cc2)c1 (centres undefined),nt,nt,-6%,nt,7.9µM*,nt
Clc1ccccc1CSc1nnc(-c2ccncc2)o1,0%,54*,3%,47*,-8%,35%
CCS(=O)(=O)Nc1cccc(C(=C2CCCCC2)c2cnc[nH]2)c1,?,nt,-3%,nt,8%,12µM*
O=C(Nc1ccc(C(=O)O)cc1)/C(=C\C=C\c1ccccc1)NC(=O)c1ccccc1Br,-6%,6,-14%,7,16%,43%
CN(C)CCN(C(=O)c1ccco1)c1nc2cc3c(cc2s1)OCCO3,29%,41,-10%,38*,-13%,75%
CN1CCN(Cc2nc3ccccc3n2C)CC1CCO (centres undefined),0%,-17,61%,-2,10%,?
SMILES,Pf growth 96h,Shiga inhibitor,AMA1-RON2 inh,Cycloheximide cs,HCV inhibitor,Pf growth 48h
COc1ccc(NC(=O)C(c2cc3ccccc3o2)n2c(=O)c(-c3cc4ccccc4[nH]3)nc3ccccc32)cc1 (centres undefined),nt,nt,43%,nt,nt,nt
Cc1ccc(NC(=O)CSc2nc3c([nH]c4ccccc43)c(=O)n2C)cc1,68%[1.15 µM],-6,-5%,-2,6%,32%[1.15 µM]
CC(=O)c1ccc(C(C)(C)c2ccc(C(C)=O)s2)s1,12µM*,10,63%,1,?,?
Cc1cc(SCC(=O)c2cccc([N+](=O)[O-])c2)nc(=O)[nH]1,-20%,80*,-16%,35*,?,32%
C=CCn1c(Sc2ncc([N+](=O)[O-])s2)n[nH]c1=O,10µM*,32,3%,21*,6.3µM*,?
Cc1ccc(-n2c(O)c(/C=N/N3CCCCC3c3cccnc3)c(=O)[nH]c2=S)cc1 (centres undefined),?,-6,28%,-6,0%,14%
O=C(CSc1nnc(-c2ccc(Cl)cc2)n1Cc1ccco1)c1cccs1,?,44*,-1%,58*,-5%,?
CC1(C(=O)N/N=C/c2c(F)c(F)c(F)c(F)c2F)CC1(Cl)Cl (centres undefined),nt,nt,-1%,nt,11µM*,nt
Cc1cc(C)cc(NC(=O)c2cc(S(=O)(=O)NCc3ccco3)ccc2F)c1,4%,46,-9%,15*,?,21%
COc1ccc(NC(=O)C2C3C=CC4(O3)C2C(=O)N(CCN2CCCCC2)C4C(=O)NC2CCCC(C)C2C)cc1 (centres undefined),30%,-3,10%,5,-19%,?
CCn1c(=O)n(C)c2c(=O)n(C)c(=O)n(C)c21,nt,nt,0%,nt,9%,nt
CSc1ccc(Cn2c(C)c(C(=O)NCc3cccs3)sc2=O)cc1,nt,nt,-12%,nt,nt,nt
Cc1ccccc1C(=O)NCc1ccncc1,-10%,-12,6%,-2,4%,-2%
O=C(Nc1nc2ccccc2n1CCN1CCOCC1)c1ccccc1,0%,18,35%,10*,-17%,-28%
CCOC(=O)/C=C1\SCC(=O)N1CC(=O)Nc1cc(S(=O)(=O)N(C)C)ccc1C,nt,nt,-5%,nt,-3%,nt
COCCCNC(=O)COc1ccc(Br)cc1Cl,?,88*,-4%,38*,-2%,41%
Cc1ccc(NC(=S)N(CCCN(C)C)Cc2cc3cc4c(cc3[nH]c2=O)OCO4)c(C)c1,?,-23,-3%,-1,15%,9.3µM*

# Screening results as filed in PubChem.
